Measured values reported in PubChem BioAssay (EPA / NIEHS).
Calls of active or inactive are those of the source. Rule for the calls: active = hit-call score of the fitted dose curve at least 0.9, where 1 is the maximum; inactive = score below 0.9.

Experiments:
[1] = ATG_CRE_CIS: Attagene CIS-FACTORIAL HepG2 Assay for human cAMP Responsive Element (CRE) binding protein 3 (AID 2282926); settings: HepG2 CRE cis-reporter, Attagene multiplexed mRNA; actives raise or lower the signal
Method in brief: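 Endogenous CRE-binding activity in HepG2 is reported through a cis-regulated transfected reporter. Following a day of exposure, mRNA levels are determined by reverse transcription PCR and fluorescent fragment analysis; fits run in both directions versus DMSO.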

[2] = molecular target: CCAAT/enhancer-binding protein beta (Homo sapiens) (UniProt P17676); assay: ATG_C_EBP_CIS: Attagene CIS-FACTORIAL HepG2 Assay for human CCAAT/Enhancer Binding Protein (C/EBP) beta (AID 2282927); settings: HepG2 Attagene cis-factorial transcription factor reporter; actives raise or lower the signal
CCAAT/enhancer-binding protein beta (Homo sapiens), sequence (P17676 whole entry, looked up): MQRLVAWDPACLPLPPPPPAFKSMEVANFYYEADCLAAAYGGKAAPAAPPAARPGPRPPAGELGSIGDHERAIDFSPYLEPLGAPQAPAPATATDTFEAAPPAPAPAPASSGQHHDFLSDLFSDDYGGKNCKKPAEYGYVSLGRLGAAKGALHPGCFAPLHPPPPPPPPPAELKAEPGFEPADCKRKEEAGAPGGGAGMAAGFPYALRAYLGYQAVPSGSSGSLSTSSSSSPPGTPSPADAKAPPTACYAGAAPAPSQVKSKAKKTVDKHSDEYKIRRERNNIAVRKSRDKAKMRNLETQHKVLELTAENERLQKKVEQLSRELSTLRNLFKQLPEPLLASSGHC
Method in brief: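 HepG2, transient MRTU transfection, 24 h treatment. RT-PCR plus CE fluorescence; DMSO negative control, bidirectional fit.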

[3] = ATG_CMV_CIS: Attagene CIS-FACTORIAL HepG2 Assay for human CMV (Internal Marker) (AID 2282928); settings: HepG2 CMV promoter reporter, transcription factor profiling; actives raise or lower the signal;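 note: endpoint acts as a background internal control marker rather than a target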
Method in brief: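 Cell system: HepG2, transiently transfected multiple reporter units under cis promoters. Exposure: 24 h. Detection: RT-PCR, FAM labeling, HpaI digestion, capillary electrophoresis. Analysis: bidirectional, DMSO baseline.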

[4] = ATG_DR4_LXR_CIS: Attagene CIS-FACTORIAL HepG2 Assay for human Liver X Receptor (LXR), DR4 submotif (AID 2282929); settings: HepG2 Attagene DR4 cis-reporter, mRNA transcription; actives raise or lower the signal
Method in brief: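 The endpoint is DR4-element-driven reporter transcripts after 24 h chemical exposure of transfected HepG2 cells. These were measured via RT-PCR and capillary electrophoresis, and gain or loss of signal was fitted relative to DMSO controls.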

[5] = molecular target: Aryl hydrocarbon receptor (Homo sapiens) (UniProt P35869); assay: ATG_Ahr_CIS: Attagene CIS-FACTORIAL HepG2 Assay for human Aryl Hydrocarbon Receptor (Ahr) (AID 2282930); settings: HepG2 AhR cis-factorial reporter transcription; actives raise or lower the signal
Aryl hydrocarbon receptor (Homo sapiens), sequence (P35869 whole entry, looked up): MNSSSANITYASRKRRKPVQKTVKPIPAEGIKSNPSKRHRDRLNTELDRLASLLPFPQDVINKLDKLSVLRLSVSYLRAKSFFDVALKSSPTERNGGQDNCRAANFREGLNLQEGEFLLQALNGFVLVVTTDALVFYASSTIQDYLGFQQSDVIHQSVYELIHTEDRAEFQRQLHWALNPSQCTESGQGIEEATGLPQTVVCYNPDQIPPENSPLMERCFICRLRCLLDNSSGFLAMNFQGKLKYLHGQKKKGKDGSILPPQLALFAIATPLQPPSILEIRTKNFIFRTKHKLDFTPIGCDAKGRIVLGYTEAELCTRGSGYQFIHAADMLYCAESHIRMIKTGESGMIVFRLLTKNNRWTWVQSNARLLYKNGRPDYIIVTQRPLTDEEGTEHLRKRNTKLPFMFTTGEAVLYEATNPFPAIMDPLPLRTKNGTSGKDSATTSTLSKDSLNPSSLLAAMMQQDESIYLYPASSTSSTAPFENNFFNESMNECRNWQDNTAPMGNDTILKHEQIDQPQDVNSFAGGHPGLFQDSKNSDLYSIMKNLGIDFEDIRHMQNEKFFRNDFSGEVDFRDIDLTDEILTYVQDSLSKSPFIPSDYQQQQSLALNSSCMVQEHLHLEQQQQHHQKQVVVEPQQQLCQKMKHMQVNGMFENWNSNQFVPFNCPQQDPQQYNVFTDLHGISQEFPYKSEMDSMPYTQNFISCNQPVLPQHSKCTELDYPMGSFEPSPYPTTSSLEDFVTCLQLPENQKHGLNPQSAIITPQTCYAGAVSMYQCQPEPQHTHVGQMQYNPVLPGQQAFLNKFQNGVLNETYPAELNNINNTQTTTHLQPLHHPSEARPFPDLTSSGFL
Method in brief: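 Endogenous factor activity is tracked through cis-promoter reporter units transfected into HepG2 cells. Transcript levels at 24 h are read by fluorescent RT-PCR and capillary electrophoresis, with activity in either direction scored relative to DMSO.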

[6] = ATG_AP_1_CIS: Attagene CIS-FACTORIAL HepG2 Assay for human Activator Protein 1 (AP-1) (AID 2282931); settings: HepG2 Attagene cis-factorial AP-1 reporter mRNA; actives raise or lower the signal
Method in brief: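 Readout is reporter transcript level from endogenous transcription factor activity, quantified by RT-PCR with fluorescent primer extension and capillary electrophoresis. Transiently transfected HepG2 cells, 24 h exposure. Curves fitted both directions versus DMSO.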

[7] = ATG_AP_2_CIS: Attagene CIS-FACTORIAL HepG2 Assay for human Activator Protein 2 (AP-2) (AID 2282932); settings: HepG2 AP-2 cis-reporter, Attagene transcription factor profiling; actives raise or lower the signal
Method in brief: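 HepG2 cells transiently transfected with cis-element reporter units and exposed for 24 h. Reporter mRNA measured by RT-PCR, FAM labelling, HpaI digestion and capillary electrophoresis. Changes in either direction fitted relative to DMSO.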

[8] = ATG_BRE_CIS: Attagene CIS-FACTORIAL HepG2 Assay for human Bone Morphogenetic Protein (BMP) Response Element (BRE) (AID 2282933); settings: HepG2 BMP response element reporter, Attagene transcription factor profiling; actives raise or lower the signal
Method in brief: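 Endogenous transcription factor activity at a BMP response element was monitored in transfected HepG2 cells 24 h after dosing. Fluorescent RT-PCR products were resolved by capillary electrophoresis, and activity was fitted in both directions versus DMSO.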

[9] = molecular target: Retinoic acid receptor alpha (Homo sapiens) (UniProt P10276); assay: ATG_DR5_RAR_CIS: Attagene CIS-FACTORIAL HepG2 Assay for human Retinoic Acid Receptor Alpha (RARE), DR5 submotif (AID 2282934); settings: HepG2 Attagene cis-factorial RARE DR5 reporter, mRNA; actives raise or lower the signal
Retinoic acid receptor alpha (Homo sapiens), sequence (P10276 whole entry, looked up): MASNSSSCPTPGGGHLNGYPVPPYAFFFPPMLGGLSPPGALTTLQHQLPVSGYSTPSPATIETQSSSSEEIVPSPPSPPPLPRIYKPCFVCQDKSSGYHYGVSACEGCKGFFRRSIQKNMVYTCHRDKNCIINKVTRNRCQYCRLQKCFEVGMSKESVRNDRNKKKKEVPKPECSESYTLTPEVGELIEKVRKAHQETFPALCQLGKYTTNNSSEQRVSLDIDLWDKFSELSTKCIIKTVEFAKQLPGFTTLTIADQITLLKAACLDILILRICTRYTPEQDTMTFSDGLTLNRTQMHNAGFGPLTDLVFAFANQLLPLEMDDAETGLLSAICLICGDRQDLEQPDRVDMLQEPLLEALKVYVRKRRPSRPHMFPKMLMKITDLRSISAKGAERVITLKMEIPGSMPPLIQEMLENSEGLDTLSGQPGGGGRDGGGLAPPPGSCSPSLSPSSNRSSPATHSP
Method in brief: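 After 24 h of chemical exposure, transiently transfected HepG2 cells were lysed for total RNA; the DR5-regulated reporter transcript was quantified via RT-PCR and capillary electrophoresis, with activity fitted bidirectionally against DMSO.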

[10] = molecular target: Transcription factor E2F1 (Homo sapiens) (UniProt Q01094); assay: ATG_E2F_CIS: Attagene CIS-FACTORIAL HepG2 Assay for human E2F Transcription Factor 1 (AID 2282935); settings: HepG2 Attagene cis-reporter, E2F reporter RNA transcripts; actives raise or lower the signal
Transcription factor E2F1 (Homo sapiens), sequence (Q01094 whole entry, looked up): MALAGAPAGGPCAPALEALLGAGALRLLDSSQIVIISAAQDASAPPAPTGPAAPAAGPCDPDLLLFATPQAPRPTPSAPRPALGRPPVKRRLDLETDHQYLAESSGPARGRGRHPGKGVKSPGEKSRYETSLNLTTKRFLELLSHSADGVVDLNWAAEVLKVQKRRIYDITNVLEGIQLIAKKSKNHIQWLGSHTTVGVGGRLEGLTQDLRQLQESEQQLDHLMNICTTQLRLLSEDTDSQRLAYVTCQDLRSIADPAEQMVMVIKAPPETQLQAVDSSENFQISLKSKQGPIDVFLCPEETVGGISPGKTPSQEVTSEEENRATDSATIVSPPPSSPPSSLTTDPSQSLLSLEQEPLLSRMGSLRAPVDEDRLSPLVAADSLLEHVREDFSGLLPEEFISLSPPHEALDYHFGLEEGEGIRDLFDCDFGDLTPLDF
Method in brief: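 Endogenous E2F1 activity read through cis-promoter reporter units transfected into HepG2. After 24 h compound treatment, reporter mRNA measured by RT-PCR, HpaI digestion and capillary electrophoresis. Bidirectional fit versus DMSO.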

[11] = ATG_E_Box_CIS: Attagene CIS-FACTORIAL HepG2 Assay for human Enhancer Box (E-box) (AID 2282936); settings: HepG2 E-box cis-reporter transcription, actives raise or lower the signal
Method in brief: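 HepG2 cells transiently transfected with multiplexed cis-element reporter units, dosed 24 h; reporter mRNA quantified by RT-PCR, 6-FAM labelling, HpaI digestion and capillary electrophoresis. E-box (USF1) signal fitted bidirectionally vs DMSO.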

[12] = ATG_M_61_CIS: Attagene CIS-FACTORIAL HepG2 Assay for M61 Transcription Factor (Internal Marker) (AID 2282937); settings: HepG2 Attagene CIS-FACTORIAL M61 internal marker reporter; actives raise or lower the signal
Method in brief: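 Readout is reporter mRNA by RT-PCR, fluorescent primer extension and capillary electrophoresis, with gain or loss fitted relative to DMSO. Transfected HepG2 cells carrying endogenous-TF-driven cis reporters were exposed to chemicals for 24 hours.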

[13] = ATG_EGR_CIS: Attagene CIS-FACTORIAL HepG2 Assay for human Early Growth Response 1 (EGR1) (AID 2282938); settings: HepG2 Attagene CIS-FACTORIAL EGR reporter mRNA; actives raise or lower the signal
Method in brief: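 After 24 h compound exposure, RNA from reporter-transfected HepG2 cells was reverse-transcribed, PCR-amplified, fluorescently labelled and resolved by capillary electrophoresis. EGR1 reporter transcript changes, up or down, were fitted against DMSO, reflecting endogenous transcription-factor activity.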

[14] = ATG_M_19_CIS: Attagene CIS-FACTORIAL HepG2 Assay for M19 Transcription Factor (Internal Marker) (AID 2282939); settings: HepG2 Attagene CIS-FACTORIAL M19 internal marker reporter; actives raise or lower the signal
Method in brief: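 Background-control endpoint from a multiplexed HepG2 reporter panel. Cells carrying cis-regulated reporter constructs are treated 24 h, then reporter transcripts are amplified, fluorescently labelled and sized by capillary electrophoresis. DMSO defines baseline.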

[15] = ATG_ERE_CIS: Attagene CIS-FACTORIAL HepG2 Assay for Estrogen Response Element (ERE) (AID 2282940); settings: HepG2 ERE cis-reporter, Attagene RNA transcript; actives raise or lower the signal
Method in brief: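 Cells used were human hepatoma HepG2, transfected with multiple reporter transcription units under cis-regulatory promoters. Reporter mRNA, read 24 h post-dosing via fluorescent RT-PCR products on capillary electrophoresis, was fitted bidirectionally relative to DMSO.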

[16] = ATG_Ets_CIS: Attagene CIS-FACTORIAL HepG2 Assay for human Erythroblast Transformation Specific (ETS) (AID 2282941); settings: HepG2 ETS cis-reporter transcription, actives raise or lower the signal
Method in brief: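 After transient cis-reporter transfection, HepG2 cells receive test chemical for 24 h. Reporter mRNA levels, measured by RT-PCR and capillary electrophoresis fluorescence, are analysed bidirectionally relative to the DMSO baseline.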

[17] = ATG_FoxO_CIS: Attagene CIS-FACTORIAL HepG2 Assay for human Forkhead box O (FoxO) (AID 2282943); settings: HepG2 Attagene cis-reporter, FoxO element, mRNA; actives raise or lower the signal
Method in brief: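 Transfected HepG2 reporter cells exposed to test chemical for 24 h; reporter RNA measured by reverse transcription, PCR and fluorescent capillary electrophoresis; curves fitted for increases and decreases against DMSO.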

[18] = ATG_GATA_CIS: Attagene CIS-FACTORIAL HepG2 Assay for human GATA Binding Protein (AID 2282944); settings: HepG2 GATA cis-element reporter, Attagene multiplex mRNA; actives raise or lower the signal
Method in brief: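 Endogenous transcription factor activity was captured through cis-promoter-driven reporters in transfected HepG2 cells. After 24 h exposure, reporter transcripts were quantified by RT-PCR with fluorescent capillary electrophoresis, and responses fitted both directions against DMSO.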

[19] = molecular target: Hepatocyte nuclear factor 3-beta (Homo sapiens) (UniProt Q9Y261); assay: ATG_FoxA2_CIS: Attagene CIS-FACTORIAL HepG2 Assay for human Forkhead box A2 (FOXA2) (AID 2282942); settings: HepG2 cis-reporter transcription factor activity, 24 h; actives raise or lower the signal
Hepatocyte nuclear factor 3-beta (Homo sapiens), sequence (Q9Y261 whole entry, looked up): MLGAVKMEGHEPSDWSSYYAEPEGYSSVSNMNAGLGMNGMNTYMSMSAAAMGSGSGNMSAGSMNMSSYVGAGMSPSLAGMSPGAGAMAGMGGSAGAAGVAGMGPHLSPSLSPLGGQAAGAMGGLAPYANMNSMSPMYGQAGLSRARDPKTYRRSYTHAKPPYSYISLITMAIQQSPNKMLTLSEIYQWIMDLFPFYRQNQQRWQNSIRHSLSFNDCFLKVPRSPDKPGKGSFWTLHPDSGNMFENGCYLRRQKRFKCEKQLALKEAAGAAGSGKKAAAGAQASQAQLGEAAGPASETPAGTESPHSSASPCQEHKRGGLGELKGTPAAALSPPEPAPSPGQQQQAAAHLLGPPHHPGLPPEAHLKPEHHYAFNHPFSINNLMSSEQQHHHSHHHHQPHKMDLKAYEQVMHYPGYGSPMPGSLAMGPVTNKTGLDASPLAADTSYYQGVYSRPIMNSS
Method in brief: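 Endogenous transcription factor activity is captured via cis-element-driven reporter transcripts in transfected HepG2. Total RNA taken at 24 h post-dosing; labelled RT-PCR products resolved by capillary electrophoresis. Gain or loss fitted versus DMSO.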

Measured: AC50

C[N+](C)(C)CCCNS(=O)(=O)C(F)(F)C(F)(F)C(F)(F)C(F)(F)C(F)(F)C(F)(F)C(F)(F)C(F)(F)F
active: [3] 55.4 µM
inactive: [1] | [2] | [4] | [5] | [6] | [7] | [8] | [9] | [10] | [11] | [12] | [13] | [14] | [15] | [16] | [17] | [18]

CC(C)[N+](C)(CCOC(=O)C1c2ccccc2Oc2ccccc21)C(C)C
inactive: [1] | [2] | [3] | [4] | [5] | [6] | [7] | [8] | [9] | [10] | [11] | [13] | [14] | [15] | [16] | [19] | [17] | [18]

O=C(O[C@@H]1Cc2c(O)cc(O)cc2O[C@@H]1c1cc(O)c(O)c(O)c1)c1cc(O)c(O)c(O)c1
active: [3] 20.8 µM | [6] 72.5 µM | [8] 3.86 µM
inactive: [1] | [2] | [4] | [5] | [7] | [9] | [10] | [11] | [12] | [14] | [16] | [19] | [17] | [18]

CC(C)CC(=O)OCc1ccccc1
inactive: [1] | [2] | [3] | [5] | [6] | [7] | [8] | [9] | [10] | [11] | [12] | [13] | [14] | [15] | [16] | [17] | [18]

CC(CCC(=O)O)(c1ccc(O)cc1)c1ccc(O)cc1
inactive: [1] | [2] | [3] | [4] | [5] | [6] | [7] | [8] | [9] | [10] | [11] | [12] | [13] | [14] | [16] | [19] | [17] | [18]
active: [15] 50.4 µM

CC1(C)C(=O)N(CO)C(=O)N1CO
inactive: [2] | [4] | [5] | [6] | [7] | [8] | [9] | [10] | [11] | [13] | [14] | [15] | [16] | [19] | [17] | [18]

CC(Cl)COP(=O)(OCC(C)Cl)OCC(C)Cl (centres undefined)
inactive: [1] | [2] | [3] | [4] | [5] | [6] | [7] | [8] | [9] | [10] | [11] | [12] | [13] | [14] | [15] | [16] | [19] | [17] | [18]
